PubChem BioAssay (Tox21)
Inconclusive results are not listed. Some compounds were tested as several samples or in several runs, with calls that do not always agree. The source made the active and inactive calls. Unless noted, calls come from the whole dose curve; as a rule, active = well fitted curve in the direction sought with a large enough effect in the repeat runs; inconclusive = weak or mixed curves; inactive = no such curve, though single readings can be large; an effect the other way counts as inactive or inconclusive.

How the values were obtained:
[1] = qHTS assay to identify small molecule agonists of the hypoxia (HIF-1) signaling pathway - cell viability counter screen (AID 1224844; calls by dose curve; note: nearly all actives have a fitted effect of over 50% in size; note: potency is the fitted concentration of half-maximal effect)
Summary of the method: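 Multiplexed with the HRE beta-lactamase assay, this viability read used CellTiter-Glo luminescence (30 min, RT) on HRE-bla ME-180 cells treated 17 hrs with compounds in 0.5% dialyzed FBS medium.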

[2] = qHTS assay to identify small molecule agonists of H2AX (AID 1224845; active = well fitted activation curve with a large enough effect in the signal ratio in the repeat runs, not every such curve was filed as active; the % refers to the signal ratio)
Summary of the method: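 Wild-type CHO-K1 cells plated overnight, then exposed 3 hr at 37C to compounds at 15 concentrations (0.76% DMSO). Lysed, then HTRF anti-pH2AX(S139)-cryptate/anti-H2AX-d2 detection after 24 hr at room temperature; emissions 665 and 620 nm.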

[3] = qHTS assay to identify small molecule agonists of the hypoxia (HIF-1) signaling pathway (AID 1224846; active = well fitted activation curve with a large enough effect in the signal ratio in the repeat runs, not every such curve was filed as active; the % refers to the signal ratio)
Summary of the method: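 Hypoxia-pathway activation was scored as increased beta-lactamase from an HRE-controlled reporter in ME-180 cells; plated at 2,000 cells per well with 0.5% dialyzed FBS, they were exposed 17 hrs to compounds and then given CCF4-AM.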

[4] = qHTS assay to identify small molecule agonists of H2AX - cell viability counter screen (AID 1224847; calls by dose curve; note: nearly all actives have a fitted effect of over 30% in size; note: potency is the fitted concentration of half-maximal effect; for activity change, negative = cytotoxicity: top concentration of the series differs between compounds)
Summary of the method: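 Read-out: CellTiter-Glo luminescence, 30 min RT. Cells: wild-type CHO-K1, 1000/well, 10% FBS, plated overnight at 37C. Treatment: 15 concentrations, 3 hr, 37C, 0.76% DMSO.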

[5] = qHTS RealTime-Glo MT Cell Viability Assay in HepG2 cells - 24 hour (AID 1224867); note: nearly all actives have a fitted effect of over 50% in size
Summary of the method: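 Cell number in HepG2 cultures estimated from NanoLuc luminescence generated by metabolic reduction of a prosubstrate by living cells. The homogeneous, nonlytic format allowed repeated reads at 0, 8, 16, 24, 32 and 40 h of compound exposure.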

[6] = qHTS RealTime-Glo MT Cell Viability Assay in HEK293 cells - 32 hour (AID 1224868); note: nearly all actives have a fitted effect of over 50% in size; note: potency is the fitted concentration of half-maximal effect; for activity change, negative = cytotoxic: top concentration of the series differs between compounds
Summary of the method: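 Homogeneous bioluminescent viability format in HEK293 cells (600 cells/well). Following 5 h at 37 C/5% CO2, 23 nL compound was pintooled; the signal was measured repeatedly during 40 h incubation.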

[7] = A CellTox Green Cytotoxicity Assay to monitor cytotoxicity in HEK293 cells - 0 hour (AID 1224869); note: nearly all actives have a fitted effect of over 50% in size
Summary of the method: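 Seeding of HEK293 cells together with cytotoxicity dye preceded a 5 h incubation at 37 C/5% CO2. Test compounds in DMSO were then added and fluorescence monitored across 40 h.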

[8] = qHTS RealTime-Glo MT Cell Viability Assay in HepG2 cells - 40 hour (AID 1224870); note: nearly all actives have a fitted effect of over 50% in size
Summary of the method: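 HepG2 cells mixed with RealTime-Glo MT reagents (NanoLuc plus cell-permeant prosubstrate) were seeded at 600 cells/well, incubated 5 h at 37 C/5% CO2, then pinned with compounds in DMSO; nonlytic luminescence tracked viability during 40 h treatment.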

[9] = qHTS assay to identify small molecule antagonists of the estrogen related receptor (ERR) signaling pathway from Tox21 library (AID 1224848); note: nearly all actives have a fitted effect of over 50% in size
Summary of the method: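 Screening used an ERR reporter line supplied by NTP, exposed for 18 h at 37 C to library compounds delivered in DMSO. Signal was luciferase luminescence developed with ONE-Glo at room temperature for 30 min.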

[10] = qHTS assay to identify small molecule agonists of the estrogen related receptor (ERR) signaling pathway from Tox21 library (AID 1224849; calls by dose curve; note: nearly all actives have a fitted effect of over 15% in size); conditions: ERR reporter cell line, ONE-Glo luciferase, 18 h; at 92.4 µM (top of the series) unless noted
Summary of the method: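 Six hours post-seeding at 37 C/5% CO2, ERR cells receive DMSO-solubilised compounds; after 18 h at 37 C, ONE-Glo reagent is applied and luminescence recorded.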
% is set by controls: 0 for no effect and ±100 for the full control effect.

CCCC(C)C1(CC)C(=O)N=C(S)NC1=O (stereo unspecified)
inactive: Potency [1] | outcome [2] | outcome [3] | Potency [4] | Potency [5] | Potency [6] | outcome [7] | Potency [8]

N#CC(Br)(Br)C(N)=O
inactive: Potency [1] | outcome [2] | outcome [3] | Potency [4] | Potency [5] | Potency [6] | outcome [7] | Potency [8]

COc1ccc2c(C(=O)c3ccc(Cl)cc3)c(C)n(CC(=O)O)c2c1
inactive: Potency [1] | outcome [2] | outcome [3] | Potency [4] | Potency [5] | Potency [6] | outcome [7] | Potency [8]

N#CN
inactive: Potency [1] | outcome [2] | outcome [3] | Potency [4] | Potency [5] | Potency [6] | outcome [7] | Potency [8]

O=C(NC(O)C(Cl)(Cl)Cl)NC(O)C(Cl)(Cl)Cl (stereo unspecified)
inactive: Potency [1] | outcome [2] | outcome [3] | Potency [4] | Potency [5] | Potency [6] | outcome [7] | Potency [8]

O=C(Cl)C(Cl)Cl
inactive: Potency [1] | outcome [2] | outcome [3] | Potency [4] | Potency [5] | Potency [6] | outcome [7] | Potency [8]

Cn1c(N)nc2c3cccnc3ccc21
inactive: Potency [1] | outcome [2] | outcome [3] | Potency [4] | Potency [5] | Potency [6] | outcome [7] | Potency [8]

CC(C)(C)C(=O)Cl
inactive: Potency [1] | outcome [2] | outcome [3] | Potency [4] | Potency [5] | Potency [6] | outcome [7] | Potency [8]

OCC(Cl)CCl (stereo unspecified)
inactive: Potency [1] | outcome [2] | outcome [3] | Potency [4] | Potency [5] | Potency [6] | outcome [7] | Potency [8]

C=CC1(C)OC(=O)N(c2cc(Cl)cc(Cl)c2)C1=O (stereo unspecified)
inactive: Potency [1] | outcome [2] | outcome [3] | Potency [4] | Potency [5] | Potency [6] | outcome [7] | Potency [8]

Cc1cc(OC(=O)N(C)C)nn1C(=O)N(C)C
inactive: Potency [1] | outcome [2] | outcome [3] | Potency [4] | Potency [5] | Potency [6] | outcome [7] | Potency [8]

CCOC(=O)COc1ccc(Cl)cc1Cl
inactive: Potency [1] | outcome [2] | outcome [3] | Potency [4] | Potency [5] | Potency [6] | outcome [7] | Potency [8]

CNC(=O)O/N=C(/CSC)C(C)(C)C
inactive: Potency [1] | outcome [2] | outcome [3] | Potency [4] | Potency [5] | Potency [6] | outcome [7] | Potency [8]

CC[C@H](N)c1ccccc1
inactive: Potency [1] | outcome [2] | outcome [3] | Potency [4] | Potency [5] | Potency [6] | outcome [7] | Potency [8]

O=C(O)c1c(Cl)ccc2cc(Cl)cnc12
inactive: Potency [1] | outcome [2] | outcome [3] | Potency [4] | Potency [5] | Potency [6] | outcome [7] | Potency [8]

CCc1ccc(C2CCNCC2)cc1
inactive: Potency [1] | outcome [2] | outcome [3] | Potency [4] | Potency [5] | Potency [6] | outcome [7] | Potency [8]

CC(O)CCl (stereo unspecified)
inactive: Potency [1] | outcome [2] | outcome [3] | Potency [4] | Potency [5] | Potency [6] | outcome [7] | Potency [8]

ClC1=C(Cl)C2(Cl)C(CBr)CC1(Cl)C2(Cl)Cl (stereo unspecified)
49 µM (active) and inactive: Potency [6]
113 µM (active) and inactive: Potency [4]
inactive: Potency [1] | outcome [2] | outcome [3] | Potency [5] | outcome [7] | Potency [8]

CS(=O)(=O)Cl
inactive: Potency [1] | outcome [2] | outcome [3] | Potency [4] | Potency [5] | Potency [6] | outcome [7] | Potency [8]

CC(C)(C1CCC(O)CC1)C1CCC(O)CC1 (stereo unspecified)
inactive: Potency [1] | outcome [2] | outcome [3] | Potency [4] | Potency [5] | Potency [6] | outcome [7] | Potency [8]

NCCOS(=O)(=O)O
inactive: Potency [1] | outcome [2] | outcome [3] | Potency [4] | Potency [5] | Potency [6] | outcome [7] | Potency [8]

C=CCc1cc(OC)c2c(c1)OCO2
inactive: Potency [1] | outcome [2] | outcome [3] | Potency [4] | Potency [5] | Potency [6] | outcome [7] | Potency [8]

C=C(Cl)CCl
inactive: Potency [1] | outcome [2] | outcome [3] | Potency [4] | Potency [5] | Potency [6] | outcome [7] | Potency [8]

CCOC(=O)CC(SP(=S)(OC)OC)C(=O)OCC (stereo unspecified)
inactive: outcome [2] | outcome [3] | Potency [4] | Potency [5] | outcome [7] | Potency [8]
49 µM (active) and inactive: Potency [1]

CCC1(CC)C(=O)C=CNC1=O
inactive: Potency [1] | outcome [2] | Potency [4] | Potency [9] | activity change, positive = activation [10] 4.55% [at 42.5 µM] | Potency [5] | Potency [6] | outcome [7] | Potency [8]

Clc1cc2c(cc1Cl)Oc1cc(Cl)c(Cl)cc1O2
inactive: activity change, negative = cytotoxicity [1] -17.7% [at 0.29 µM] | activation (H2AX phosphorylation) [2] -2.07% [at 0.582 µM] | activation [3] -1.24% [at 0.291 µM] | activity change, negative = cytotoxicity [4] -1.16% [at 0.582 µM] | activity change, negative = cytotoxicity [5] -2.29% [at 0.29 µM] | cytotoxicity [7] -18% [at 0.29 µM] | activity change, negative = cytotoxic [8] -10.5% [at 0.29 µM]

C=CC=O
inactive: Potency [1] | outcome [2] | outcome [3] | Potency [4] | Potency [5] | outcome [7] | Potency [8]

C/C=C/CC#N
inactive: Potency [1] | outcome [2] | outcome [3] | Potency [4] | Potency [5] | outcome [7]

CN1C(=O)COc2c(C(=O)NC3CN4CCC3CC4)cc(Cl)cc21 (stereo unspecified)
inactive: Potency [1] | outcome [2] | outcome [3] | Potency [4] | Potency [5] | Potency [6] | Potency [8]

CC(C)(C)NC[C@H](O)c1ccc(O)cc1Cl
inactive: Potency [1] | outcome [2] | Potency [4] | Potency [9] | activity change, positive = activation [10] 0.107% [at 42.5 µM] | Potency [5] | Potency [6] | outcome [7] | Potency [8]
